What follows are sequences tested on VDR:RXRa (NR concentration 270 nM, RXRa partner concentration 90 nM) (assay: PBM binding z-score (relative to random genomic background probes); higher = stronger binding; sequences stand for … in GC…GCGATTGACAGCGTAGAATGAAGG).
Method: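 Protein-binding microarray (Agilent 4x180K custom design, double-stranded 60-nt probes: 5' GC cap, 34-nt variable region, 24-nt constant primer region; full probe sequence given). Purified or IVT nuclear receptor:RXRα heterodimers (3:1 NR:RXRα, mostly 270:90 nM) or homodimers were incubated for 1 h in PBS with 2% milk and no ligand, then detected with Alexa488 antibodies. Fluorescence from o1-orientation probes (~5 replicates averaged) was converted to z-scores against 500 random hg19 background probes. Variable regions are seed direct-repeat (DR0–DR5) sites, all their single-nucleotide variants and half-site ablations.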

Sequence	PBM binding z-score
CTCGAAAGGTAGGTTGAGGTGAGTATACGGATAA	0.309
CCTCCGAGGACAACAGGAGGTCAGAGCTGCCAGA	2.27
ATGGAAAGGTCGAAGGTGAGTATACCCACCCGAA	2.81
GCTTGTAGATCAAGGTTAAGACAGACTAAGCTAA	0.166
CAGCCTCGGTCAGGGCCAGTATAGGAGGAACGTT	-0.628
CGTCCAAGGTCAGCAGGTCAGTCAAAGCGACGTG	4.02
GCAACTGGGGCATCAGCAGGTTACCATAACTTAA	-0.109
AGTCAAAGTTCAGCTAGGTAACGTAAGATATGCT	3.03
ACTAGTTGGTCAGATGAGGTCACACACAATTCGG	4.58
AGAATGAGGTTATACGTAGATTAGGGAAGAAAGT	1.44
GATACAGCGTCAGCTAGAGGCCAGAGTATGGAAA	-0.922
GCTGCTAGGTCAGGTTGGTTAGCTAACGGGTACG	0.262
GCTGCTAGGTCAGGTTGCTCAGCTAACGGGTACG	0.0611
ACTAGCAGGCCAAGTTTGGGTCACTAAAACAAAG	0.553
AGTCAAAGTTCACTAGGTAAAGTAAGATTCAGCT	3.34
CGGACTGGGGCATAAGGTTACCATAAGCCAGCCC	0.33
TCTTGTAGATCAGCAGGGTAAGAAAGCTGGCCAA	0.195
AGTCAAAGTTCACTAGGTATCGTAAGATTCAGCT	3.89
GTACCAAGGAGAATAGGTCGTTGATGAGTAGGCG	0.0366
TCTGCTAGGTCAGTTAGTCAGCTAACGAGCTGCC	-0.204

Sequence	PBM binding z-score
CGAACGAGGGCATGAGTTTATAGCAAATGCCGAT	3.02
CCTAGCAGTCCAGGGTCACTCAAGCATTTCGCTT	2.69
ATCGAAAGGTCGAAGGTGATTATACCCACCCGAA	2.61
CTCGAAAGGTGGGTTGAGGTGAGTATACGGATAA	0.817
ATCGTAAGGTCGACGAGGTGAGTATACACCGTTT	4.52
TCGAGTAGGTTAGTCGAGGCATTCAGCCAACATA	-0.258
ACTAGCGGGCCAAGTTTGGGTCACTCAAACAAAG	0.318
TATCCTAGGTCATTCAGGGGCCAGTATAGAAAGC	3.57
GGAACGAGGGCATTCGAGTAGATAGCATGGCGAT	0.958
CGTCCAAGGTCAGGAGGTCAGTGAAAGCGACGTG	4.66
CCTACTGGGCCAAAGGTCATTGCTTCCAATGCTC	4.47
CGAACTAGGTCATACAGGACAGTGAATACATTGA	3.99
GCTGGTTGGTCAGTAAAAGGTCACACACCGGTCG	4.02
TCTTGTAGATCAATAGAGGCTAAGAAAGTGCGCT	0.377
GCATCTAGGTAATACAAGGTGAAAGTCCGATTGT	0.32
CGTCCAAGGTCAGCACGTCAGTGAAAGCGACGTG	2.46
AGTCAAAGTTCATTAGGTAACGTAAGATTCAGCT	4.72
AGTCAAGGTTCAGGACGAGGTAACGTAAAGCACG	2.03
ACTAGCAGGCAAAGGGTCACTCAAGATTAGTCCG	2.98
TCTAGTTGGTCCAAGGTCACACACTCGAAATGCG	3.77
